# Assay results: article PMC5540273 (PLoS ONE, 2017)
# Like-named read-outs stand apart in the source and are kept apart here.
# Tests used:
# Settings in all cases: n = 1
# FLT3 = test system: FLT3
# FLT4 = test system: FLT4
# FRK = test system: FRK
# FYN = test system: FYN
# GAK = test system: GAK
# GCN2(Kin.Dom.2,S808G) = test system: T1, GCN2(Kin.Dom.2,S808G)
# T1 construct: gene EIF2AK4
# GRK1 = test system: GRK1
# GRK2 = test system: T2, GRK2
# T2 construct: gene ADRBK1
# GRK3 = test system: T3, GRK3
# T3 construct: gene ADRBK2
# GRK4 = test system: GRK4
# GRK7 = test system: GRK7
# GSK3A = test system: GSK3A
# GSK3B = test system: GSK3B
# HASPIN = test system: T4, HASPIN
# T4 construct: gene GSG2
# HCK = test system: HCK
# HIPK1 = test system: HIPK1
# HIPK2 = test system: HIPK2
# HIPK3 = test system: HIPK3
# HIPK4 = test system: HIPK4
# HPK1 = test system: HPK1
# [1] = concentration: 1 μM, replicates: in singlicate
# 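Further: KINOMEscan kinase panel screen.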
smiles,measurement,setting,value
Cc1ccccc1-n1cnc2c(N)ncnc21 [SKF-97510],%Inh,FLT3; [1],0%
same,%Inh,FLT4; [1],0%
same,%Inh,FRK; [1],0%
same,%Inh,FYN; [1],8%
same,%Inh,GAK; [1],0%
same,%Inh,"GCN2(Kin.Dom.2,S808G); [1]",0%
same,%Inh,GRK1; [1],0%
same,%Inh,GRK2; [1],0%
same,%Inh,GRK3; [1],0%
same,%Inh,GRK4; [1],0%
same,%Inh,GRK7; [1],0%
same,%Inh,GSK3A; [1],1%
same,%Inh,GSK3B; [1],0%
same,%Inh,HASPIN; [1],0%
same,%Inh,HCK; [1],0%
same,%Inh,HIPK1; [1],0%
same,%Inh,HIPK2; [1],0%
same,%Inh,HIPK3; [1],0%
same,%Inh,HIPK4; [1],0%
same,%Inh,HPK1; [1],0%
O=S(=O)(c1ccc(-c2ccnc3[nH]ccc23)cc1)N1CCCC1 [GSK846226],%Inh,FLT3; [1],0%
same,%Inh,FLT4; [1],0%
same,%Inh,FRK; [1],0%
same,%Inh,FYN; [1],25%
same,%Inh,GAK; [1],28%
same,%Inh,"GCN2(Kin.Dom.2,S808G); [1]",0%
same,%Inh,GRK1; [1],0%
same,%Inh,GRK2; [1],0%
same,%Inh,GRK3; [1],0%
same,%Inh,GRK4; [1],0%
same,%Inh,GRK7; [1],0%
same,%Inh,GSK3A; [1],15%
same,%Inh,GSK3B; [1],16%
same,%Inh,HASPIN; [1],12%
same,%Inh,HCK; [1],0%
same,%Inh,HIPK1; [1],45%
same,%Inh,HIPK2; [1],0%
same,%Inh,HIPK3; [1],48%
same,%Inh,HIPK4; [1],23%
same,%Inh,HPK1; [1],25%
CC(C)(C)c1ccc(C(=O)Nc2cn3cc(-c4cccnc4)ccc3n2)cc1,%Inh,FLT3; [1],65%
same,%Inh,FLT4; [1],16%
same,%Inh,FRK; [1],23%
same,%Inh,FYN; [1],0%
same,%Inh,GAK; [1],18%
same,%Inh,"GCN2(Kin.Dom.2,S808G); [1]",21%
same,%Inh,GRK1; [1],41%
same,%Inh,GRK2; [1],0%
same,%Inh,GRK3; [1],0%
same,%Inh,GRK4; [1],0%
same,%Inh,GRK7; [1],24%
same,%Inh,GSK3A; [1],16%
same,%Inh,GSK3B; [1],5%
same,%Inh,HASPIN; [1],0%
same,%Inh,HCK; [1],44%
same,%Inh,HIPK1; [1],52%
same,%Inh,HIPK2; [1],27%
same,%Inh,HIPK3; [1],25%
same,%Inh,HIPK4; [1],15%
same,%Inh,HPK1; [1],11%
Cc1ccc(NC(=O)Nc2cccc(C(F)(F)F)c2)cc1 [GSK955403],%Inh,FLT3; 1 µM,59%
same,%Inh,FLT4; 1 µM,12%
same,%Inh,FRK; 1 µM,0%
same,%Inh,FYN; 1 µM,0%
same,%Inh,GAK; 1 µM,0%
same,%Inh,"GCN2(Kin.Dom.2,S808G); 1 µM",0%
same,%Inh,GRK1; 1 µM,2%
same,%Inh,GRK2; 1 µM,0%
same,%Inh,GRK3; 1 µM,0%
same,%Inh,GRK4; 1 µM,0%
same,%Inh,GRK7; 1 µM,10%
same,%Inh,GSK3A; 1 µM,0%
same,%Inh,GSK3B; 1 µM,0%
same,%Inh,HASPIN; 1 µM,12%
same,%Inh,HCK; 1 µM,0%
same,%Inh,HIPK1; 1 µM,8%
same,%Inh,HIPK2; 1 µM,0%
same,%Inh,HIPK3; 1 µM,0%
same,%Inh,HIPK4; 1 µM,0%
same,%Inh,HPK1; 1 µM,0%
CC1=C(C(=O)Nc2cc3cn[nH]c3cc2F)C(c2ccc(C(F)(F)F)cc2)CC(=O)N1 (stereo not shown) [GSK429286],%Inh,FLT3; [1],0%
same,%Inh,FLT4; [1],11%
same,%Inh,FRK; [1],18%
same,%Inh,FYN; [1],26%
same,%Inh,GAK; [1],0%
same,%Inh,"GCN2(Kin.Dom.2,S808G); [1]",14%
same,%Inh,GRK1; [1],5%
same,%Inh,GRK2; [1],27%
same,%Inh,GRK3; [1],73%
same,%Inh,GRK4; [1],10%
same,%Inh,GRK7; [1],0%
same,%Inh,GSK3A; [1],10%
same,%Inh,GSK3B; [1],24%
same,%Inh,HASPIN; [1],0%
same,%Inh,HCK; [1],0%
same,%Inh,HIPK1; [1],0%
same,%Inh,HIPK2; [1],0%
same,%Inh,HIPK3; [1],13%
same,%Inh,HIPK4; [1],0%
same,%Inh,HPK1; [1],29%
COc1cc2ncn(-c3cc(OCC4CCCO4)c(C(N)=O)s3)c2cc1OC (stereo not shown) [GSK204607],%Inh,FLT3; [1],0%
same,%Inh,FLT4; [1],36%
same,%Inh,FRK; [1],17%
same,%Inh,FYN; [1],33%
same,%Inh,GAK; [1],53%
same,%Inh,"GCN2(Kin.Dom.2,S808G); [1]",0%
same,%Inh,GRK1; [1],0%
same,%Inh,GRK2; [1],0%
same,%Inh,GRK3; [1],16%
same,%Inh,GRK4; [1],0%
same,%Inh,GRK7; [1],0%
same,%Inh,GSK3A; [1],20%
same,%Inh,GSK3B; [1],0%
same,%Inh,HASPIN; [1],26%
same,%Inh,HCK; [1],0%
same,%Inh,HIPK1; [1],7%
same,%Inh,HIPK2; [1],0%
same,%Inh,HIPK3; [1],17%
same,%Inh,HIPK4; [1],52%
same,%Inh,HPK1; [1],15%
Cc1cccc(-c2nc(-c3ccc(S(C)(=O)=O)cc3)sc2-c2ccnc(NCCc3ccccc3)c2)c1,%Inh,FLT3; [1],0%
same,%Inh,FLT4; [1],7%
same,%Inh,FRK; [1],66%
same,%Inh,FYN; [1],0%
same,%Inh,GAK; [1],0%
same,%Inh,"GCN2(Kin.Dom.2,S808G); [1]",16%
same,%Inh,GRK1; [1],11%
same,%Inh,GRK2; [1],0%
same,%Inh,GRK3; [1],6%
same,%Inh,GRK4; [1],0%
same,%Inh,GRK7; [1],7%
same,%Inh,GSK3A; [1],0%
same,%Inh,GSK3B; [1],0%
same,%Inh,HASPIN; [1],42%
same,%Inh,HCK; [1],0%
same,%Inh,HIPK1; [1],15%
same,%Inh,HIPK2; [1],0%
same,%Inh,HIPK3; [1],6%
same,%Inh,HIPK4; [1],8%
same,%Inh,HPK1; [1],11%
CN1C(=O)C(Nc2ccc(Cl)c(C(=O)O)c2)=C(c2ccc(Cl)cc2)C1=O [SB-404290],%Inh,FLT3; [1],0%
same,%Inh,FLT4; [1],0%
same,%Inh,FRK; [1],0%
same,%Inh,FYN; [1],0%
same,%Inh,GAK; [1],14%
same,%Inh,"GCN2(Kin.Dom.2,S808G); [1]",9%
same,%Inh,GRK1; [1],12%
same,%Inh,GRK2; [1],0%
same,%Inh,GRK3; [1],4%
same,%Inh,GRK4; [1],19%
same,%Inh,GRK7; [1],0%
same,%Inh,GSK3A; [1],6%
same,%Inh,GSK3B; [1],33%
same,%Inh,HASPIN; [1],21%
same,%Inh,HCK; [1],17%
same,%Inh,HIPK1; [1],19%
same,%Inh,HIPK2; [1],8%
same,%Inh,HIPK3; [1],34%
same,%Inh,HIPK4; [1],11%
same,%Inh,HPK1; [1],0%
CC(C)(C)c1ccc(C(=O)Nc2cn3cc(Cl)ccc3n2)cc1,%Inh,FLT3; [1],70%
same,%Inh,FLT4; [1],0%
same,%Inh,FRK; [1],12%
same,%Inh,FYN; [1],99.3%
same,%Inh,GAK; [1],0%
same,%Inh,"GCN2(Kin.Dom.2,S808G); [1]",36%
same,%Inh,GRK1; [1],10%
same,%Inh,GRK2; [1],0%
same,%Inh,GRK3; [1],0%
same,%Inh,GRK4; [1],0%
same,%Inh,GRK7; [1],0%
same,%Inh,GSK3A; [1],3%
same,%Inh,GSK3B; [1],0%
same,%Inh,HASPIN; [1],0%
same,%Inh,HCK; [1],1%
same,%Inh,HIPK1; [1],0%
same,%Inh,HIPK2; [1],0%
same,%Inh,HIPK3; [1],0%
same,%Inh,HIPK4; [1],0%
same,%Inh,HPK1; [1],4%
Fc1cc(Cl)ccc1Nc1ccnc2cc(-c3ccc(CN4CCCCC4)o3)ccc12 [GW560116],%Inh,FLT3; [1],0%
same,%Inh,FLT4; [1],0%
same,%Inh,FRK; [1],4%
same,%Inh,FYN; [1],18%
same,%Inh,GAK; [1],35%
same,%Inh,"GCN2(Kin.Dom.2,S808G); [1]",0%
same,%Inh,GRK1; [1],0%
same,%Inh,GRK2; [1],0%
same,%Inh,GRK3; [1],18%
same,%Inh,GRK4; [1],0%
same,%Inh,GRK7; [1],0%
same,%Inh,GSK3A; [1],0%
same,%Inh,GSK3B; [1],0%
same,%Inh,HASPIN; [1],32%
same,%Inh,HCK; [1],0%
same,%Inh,HIPK1; [1],0%
same,%Inh,HIPK2; [1],0%
same,%Inh,HIPK3; [1],1%
same,%Inh,HIPK4; [1],0%
same,%Inh,HPK1; [1],14%
O=C(Nc1n[nH]c2nc(-c3nccs3)c(Br)cc12)C1CC1 [SB-742251],%Inh,FLT3; [1],88%
same,%Inh,FLT4; [1],8%
same,%Inh,FRK; [1],2%
same,%Inh,FYN; [1],3%
same,%Inh,GAK; [1],0%
same,%Inh,"GCN2(Kin.Dom.2,S808G); [1]",0%
same,%Inh,GRK1; [1],1%
same,%Inh,GRK2; [1],0%
same,%Inh,GRK3; [1],27%
same,%Inh,GRK4; [1],0%
same,%Inh,GRK7; [1],0%
same,%Inh,GSK3A; [1],89%
same,%Inh,GSK3B; 1 µM,39%
same,%Inh,HASPIN; [1],11%
same,%Inh,HCK; [1],0%
same,%Inh,HIPK1; [1],0%
same,%Inh,HIPK2; [1],0%
same,%Inh,HIPK3; [1],0%
same,%Inh,HIPK4; [1],0%
same,%Inh,HPK1; [1],48%
